Records with an inconclusive call do not appear. A number with no mark means an inactive call. Calls follow the shape of the dose curve; as a rule, active = well fitted activation curve with a large enough effect; inconclusive = small, poorly fitted or top-dose-only effect; inactive = flat fitted curve, though single readings scatter.

The experiment in a line: Primary redox qHTS assay for identification of artifact compounds. (AID 1845223).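 Also: 0% = DMSO and 100% = reference compound.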 The settings on record: Amplex Red/HRP redox cycling with DTT, fluorescence; series mostly up to 53.8 µM; redox activity (% of DA3003): at the top concentration. In outline:
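Redox-cycling detection via DTT (250 uM final) oxidation coupled to Amplex Red (25 uM)/HRP (250 mU/mL) in HBSS. 15 min preincubation plus 30 min after DTT, room temperature. Ex/Em 525/598 nm; 4-parameter Hill fit against DMSO and 10 uM DA3003.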
For the molecule `Cc1c(C(=O)Nc2ccc(N3CCC(N4CCOCC4)CC3)c(C#N)c2)cnn1-c1ccc(Cl)cc1`, the “redox activity (% of DA3003)” value is -3.24%. Take `CNC(=O)[C@@H](c1ccccc1)N1CCc2cc(OC)c(OC)cc2[C@@H]1CCc1ccc(C(F)(F)F)cc1`: the “redox activity (% of DA3003)” value is 9.95%. Take `CCC(C)C(=O)OC12C(OC(C)=O)C(C)C3(O)C(C=C(CO)CC4(O)C(=O)C(C)=CC43)C1C2(C)C` (centres undefined): the “redox activity (% of DA3003)” value is -1.29% [at 25.6 µM].

With `COc1cc(NC(=O)c2cc(C3CC3)on2)c(OC)cc1Cl`, the “redox activity (% of DA3003)” value was -7.22%. `O=C(NCCCN1CCC2(CC1)OCc1ccccc12)[C@H]1CCCN1Cc1ccccc1`: the “redox activity (% of DA3003)” value was 17.7%.

As for `Cc1cc(-c2ncc(-c3cccnc3)cc2/C=C/c2ccccc2)cnc1-c1cccnc1`, the “redox activity (% of DA3003)” value was -0.928%. Take `Cc1cc(-c2nc(-c3ccc(OC(F)(F)F)cc3)no2)nn1Cc1ccnc(N2CCN(C3CC3)CC2)c1`: the “redox activity (% of DA3003)” value is -6.72%. Regarding `c1cc(NC2CCNCC2)nc(-c2cnc3ccccn23)c1`, the “redox activity (% of DA3003)” value is -1.16%. Regarding `CC(=O)NCc1cccc(OC[C@@H](O)CNCCc2ccc(NS(=O)(=O)c3ccccc3)cc2)c1`, the “redox activity (% of DA3003)” value is 19.8%.

As for `CCCCOc1ccc(S(=O)(=O)n2c(C)nc3ccccc32)cc1`, the “redox activity (% of DA3003)” value is -1.11% [at 25.6 µM]. Take `C=C1C(=O)O[C@@H]2C[C@H](C)[C@@H]3CC(=O)[C@H](O)[C@@]3(C)C[C@H]12`: the “redox activity (% of DA3003)” value is -4.1%.

Turning to `CCn1c(N)c(C(=O)NC)c(=O)c2ccc(C#CC(C)(O)COC)nc21` (centres undefined), the “redox activity (% of DA3003)” value is 19.6%. Take `CCOC(=O)c1ccc(OCCC2CCN(c3ccc(C)nn3)CC2)cc1`: the “redox activity (% of DA3003)” value is -9.54%. As for `O=C(NC1CCN(CCCCC2(C(=O)NCC(F)(F)F)c3ccccc3-c3ccccc32)CC1)c1ccccc1-c1ccc(C(F)(F)F)cc1`, the “redox activity (% of DA3003)” value is 6.92%. In the case of `CCC(C)CC(=O)OC1C(=O)C(CO)=CC(O)C1C(C)C` (centres undefined) it was 4.11%. Regarding `COC(=O)CC(O)CC(O)/C=C/c1c(C)ccc2c1C(OC(C)=O)CC(C)C2` (centres undefined), the “redox activity (% of DA3003)” value is 9.65%.

As to `CN1CCN(S(=O)(=O)c2ccc(-c3cnc(N)c(C(=O)Nc4cccnc4)n3)cc2)CC1`, the “redox activity (% of DA3003)” value is -9.4% [at 25.6 µM]. For `CCOC(=O)C1=Cc2ccc(C(F)(F)C(F)(F)F)cc2N=C(N)C1` the value was 25.4%; for `C=CC(=O)N1CCN(C(=O)CNc2cc(-c3ccccc3Cl)c(Cl)cc2OC)CC1`, 4.23%; for `COc1c2c(nc3occc13)C(CC=C(C)C)(OC)C(O)CC2` (centres undefined), -8.86%. `CC(=O)O[C@H]1CC2C(COC(=O)CC(C)C)=CO[C@@H](OC(=O)CC(C)C)C2[C@]12CO2` (some centres undefined): the “redox activity (% of DA3003)” value was 5.51% [at 25.6 µM].

Turning to `CC(=O)O[C@]1(C(C)=O)CC[C@H]2[C@@H]3CCC4=CC(=O)CCC4=C3[C@@H](c3ccc(N(C)C)cc3)C[C@@]21C`, the “redox activity (% of DA3003)” value is 13.6%.

On to `O=C(CSc1nc2ccccc2c(=O)n1-c1ccccc1)Nc1ccc2c(c1)CCC2`, for which the “redox activity (% of DA3003)” value is -2.81%. In the case of `O=C(Nc1ccc(-c2ccc(Cl)c(Cl)c2)cc1)C1=C(O)c2ccccc2S(=O)(=O)N1` it was 9.54%; in that of `COc1ccc(C(=O)Nc2c(Cl)cncc2Cl)cc1OC1CCCC1`, -0.196%. In the case of `COc1ccccc1OCCNCC(O)CCOc1cccc2[nH]c3ccccc3c12` (centres undefined) it was 6.92%; in that of `CCC(C)/C=C(C)/C=C/C1=CC2=CC(=O)C3(C)OC(C)(O)C(C(=O)OC)C3C2=CO1` (centres undefined), 15.2% [at 25.6 µM].

In the case of `CN(C)S(=O)(=O)c1ccc(NC(=S)N2CCC(C(O)(c3ccccc3)c3ccccc3)CC2)cc1`, the “redox activity (% of DA3003)” value was -4.14%. `CCCCc1ccc(NS(=O)(=O)c2ccc(F)cc2)cc1`: the “redox activity (% of DA3003)” value was -6.18%. In the case of `C=C1C(=O)O[C@@H]2C3C(=C(C)[C@@H](O)[C@@H](OC(=O)/C(=C/C)COC(C)=O)[C@@H]12)C(=O)[C@H]1O[C@@]31C` (some centres undefined) it was 4.36% [at 25.6 µM]. `C=C(C(=O)OC[C@H]1O[C@@H](OC(=O)/C=C/c2ccccc2)[C@H](O)[C@@H](O)[C@@H]1O)C(O)CO` (some centres undefined): the “redox activity (% of DA3003)” value is 17.6% [at 25.6 µM]. For `O=C(c1ccc(F)cc1)N1CCCC(c2nc(-c3ccc(F)cc3)no2)C1` (centres undefined) the value was 2.57%; for `CC(C)CCNC(=O)[C@H](CC(C)C)NC(=O)[C@H]1O[C@@H]1C(=O)O`, -2.38%; for `CCC(C(C)O)n1ncn(-c2ccc(N3CCN(c4ccc(OCC5COC(Cn6cncn6)(c6ccc(F)cc6F)C5)cc4)CC3)cc2)c1=O` (centres undefined), -5.08%. As for `CCc1cnc(N2CCC(c3nc(COc4ccc(-n5cnnn5)cc4)cs3)CC2)nc1`, the “redox activity (% of DA3003)” value is -0.578%. In the case of `CC[N+]1(C/C2=C/CCCCCC2)CCC(NC(=O)C2c3cc(Cl)ccc3Oc3ccc(Cl)cc32)CC1` (centres undefined) it was 3.83%; in that of `CNC(=O)c1ccc2c(c1)CCO[C@H]2CCN1CCN(c2ccc(OC)cc2)CC1`, 7.67%; in that of `COc1cc2ncnc(Nc3cccc(I)c3)c2cc1OC`, 4%. In the case of `Clc1ccc(Cn2c(Cc3ccccc3)nc3ccccc32)cc1` it was -3.95%.

Source of the values: PubChem BioAssay (NCATS).
